Among all 360,000 compounds or so, about 2,400 (0.67%) were called active. This is one part of a sample in which actives are shown more often than they occur.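 Rule for the calls: active = compounds whose normalised, plate-corrected inhibition of enzyme fluorescence in the single-dose primary screen is 50% or more; inactive = the rest.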

In the test the target is Fatty acid synthase (Homo sapiens) (UniProt P49327). Briefly: FAS thioesterase domain inhibitors, primary screen, biochemical, fluorescence intensity, uHTS (AID 602261).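 Note: 0% = DMSO with enzyme and 100% = substrate without enzyme.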 The note with it: recombinant FAS-TE, OMFH fluorogenic substrate, fluorescence endpoint; at 15 µM; stronger effect = higher value.
Fatty acid synthase (Homo sapiens), sequence (P49327 whole entry, looked up, the tested form may be a part): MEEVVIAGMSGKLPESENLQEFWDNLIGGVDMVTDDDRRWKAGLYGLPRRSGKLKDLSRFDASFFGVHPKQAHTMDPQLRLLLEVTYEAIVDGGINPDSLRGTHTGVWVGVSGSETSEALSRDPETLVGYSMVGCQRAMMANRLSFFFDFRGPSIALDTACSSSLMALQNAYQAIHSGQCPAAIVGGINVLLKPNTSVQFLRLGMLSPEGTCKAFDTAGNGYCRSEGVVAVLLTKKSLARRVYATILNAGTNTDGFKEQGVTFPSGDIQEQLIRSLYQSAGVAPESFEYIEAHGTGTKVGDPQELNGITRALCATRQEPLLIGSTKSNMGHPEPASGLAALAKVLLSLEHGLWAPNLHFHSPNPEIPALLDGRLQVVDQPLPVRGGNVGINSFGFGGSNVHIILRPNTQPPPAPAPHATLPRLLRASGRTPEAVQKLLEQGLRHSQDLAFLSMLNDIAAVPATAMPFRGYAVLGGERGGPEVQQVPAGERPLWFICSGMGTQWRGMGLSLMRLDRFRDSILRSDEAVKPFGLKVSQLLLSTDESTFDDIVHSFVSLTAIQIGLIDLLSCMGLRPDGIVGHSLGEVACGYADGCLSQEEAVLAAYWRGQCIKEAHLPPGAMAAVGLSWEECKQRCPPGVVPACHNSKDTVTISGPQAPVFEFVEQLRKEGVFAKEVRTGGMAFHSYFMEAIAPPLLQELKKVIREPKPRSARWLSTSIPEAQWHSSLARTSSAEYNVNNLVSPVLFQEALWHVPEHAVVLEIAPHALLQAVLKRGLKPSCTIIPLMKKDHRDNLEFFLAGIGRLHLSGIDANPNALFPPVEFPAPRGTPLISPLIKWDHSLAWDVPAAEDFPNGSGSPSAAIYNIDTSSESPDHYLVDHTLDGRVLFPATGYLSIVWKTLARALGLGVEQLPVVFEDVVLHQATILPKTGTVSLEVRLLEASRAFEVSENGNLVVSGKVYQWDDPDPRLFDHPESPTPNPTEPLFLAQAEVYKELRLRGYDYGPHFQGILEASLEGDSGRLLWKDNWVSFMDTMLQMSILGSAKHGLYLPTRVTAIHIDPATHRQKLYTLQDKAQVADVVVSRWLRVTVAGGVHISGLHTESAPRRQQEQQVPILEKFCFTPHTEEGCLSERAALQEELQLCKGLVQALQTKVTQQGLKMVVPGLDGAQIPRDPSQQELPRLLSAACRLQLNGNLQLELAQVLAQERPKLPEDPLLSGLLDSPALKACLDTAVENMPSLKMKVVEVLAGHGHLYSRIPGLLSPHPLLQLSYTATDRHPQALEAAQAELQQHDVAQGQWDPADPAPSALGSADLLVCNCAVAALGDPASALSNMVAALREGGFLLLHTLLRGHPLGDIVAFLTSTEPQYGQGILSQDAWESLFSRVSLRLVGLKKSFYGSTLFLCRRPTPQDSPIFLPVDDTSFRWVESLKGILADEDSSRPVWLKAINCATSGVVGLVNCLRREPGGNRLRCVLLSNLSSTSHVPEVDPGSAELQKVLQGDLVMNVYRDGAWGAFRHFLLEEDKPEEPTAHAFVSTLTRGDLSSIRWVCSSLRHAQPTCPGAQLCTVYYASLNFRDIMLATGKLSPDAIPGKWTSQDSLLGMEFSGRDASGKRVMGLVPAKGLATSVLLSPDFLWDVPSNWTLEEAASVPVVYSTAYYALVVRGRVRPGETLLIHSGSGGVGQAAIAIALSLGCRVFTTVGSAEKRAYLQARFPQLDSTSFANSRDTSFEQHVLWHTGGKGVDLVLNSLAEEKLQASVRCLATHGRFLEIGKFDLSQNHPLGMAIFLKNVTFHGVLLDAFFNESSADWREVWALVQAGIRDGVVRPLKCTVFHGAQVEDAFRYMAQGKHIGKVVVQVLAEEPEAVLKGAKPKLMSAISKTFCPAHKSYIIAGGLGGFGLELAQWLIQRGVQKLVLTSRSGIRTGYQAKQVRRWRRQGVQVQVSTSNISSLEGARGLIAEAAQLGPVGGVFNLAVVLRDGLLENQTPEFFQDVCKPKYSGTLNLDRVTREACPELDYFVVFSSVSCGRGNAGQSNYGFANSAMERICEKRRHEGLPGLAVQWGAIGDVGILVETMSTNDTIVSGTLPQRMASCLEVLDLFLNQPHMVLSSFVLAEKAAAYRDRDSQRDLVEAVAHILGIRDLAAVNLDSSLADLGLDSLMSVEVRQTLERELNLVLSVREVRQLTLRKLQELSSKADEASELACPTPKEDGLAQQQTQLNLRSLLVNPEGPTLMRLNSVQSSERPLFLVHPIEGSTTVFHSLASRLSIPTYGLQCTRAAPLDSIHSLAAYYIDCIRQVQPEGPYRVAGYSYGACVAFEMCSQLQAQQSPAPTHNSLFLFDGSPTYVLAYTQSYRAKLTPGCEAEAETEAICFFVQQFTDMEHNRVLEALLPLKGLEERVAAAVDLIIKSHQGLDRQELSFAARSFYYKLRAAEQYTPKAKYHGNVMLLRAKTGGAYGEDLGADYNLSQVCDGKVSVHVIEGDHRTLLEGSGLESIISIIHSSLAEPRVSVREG
`O=C(Nc1ccccc1Cl)c1ccccc1S(=O)(=O)c1ccccc1[N+](=O)[O-]`: the inhibition was 6.3% (inactive).
On to `COc1ccc(/C=C(/NC(=O)c2ccco2)C(=O)Nc2ccc(C(C)=O)cc2)cc1`, for which the inhibition is -1.1% (inactive).
The figure for `Cc1ccc(S(=O)(=O)N(CC(O)CN2CCCCC2)c2cccc([N+](=O)[O-])c2)cc1` (centres undefined) is 2.6% (inactive).
As for `O=S(=O)(c1cnccc1N1CCN(/N=C/c2ccc(Br)cc2)CC1)N1CCCCC1`, the figure is 31.4% (inactive); as for `O=C1CCC/C(=N\NC(=O)NC2CCCCC2)C1`, -1% (inactive); as for `Cc1ccc2oc(=O)c3cnn(CC(=O)N4CCCCCC4)c3c2c1`, 0.5% (inactive).
As for `COc1ccc([N+](=O)[O-])cc1NC(=O)c1ccc(N(Cc2ccccc2C)S(C)(=O)=O)cc1`, the inhibition is 62.6% (active).
In the case of `CCCCNC(=O)OC1CC2CC1[C@H]1CCCCN1C2=O` (some centres undefined), the inhibition is -13% (inactive).
As for `COc1ccc(NS(=O)(=O)c2cc(NC(=O)C3CCCCC3)ccc2N2CCOCC2)cc1`, the figure is 10.3% (inactive).
As for `Cc1ccc(S/C(=N\S(=O)(=O)c2ccc(Cl)cc2)c2ccccc2)cc1`, the inhibition was 57.1% (active).
As for `CN(C(=O)c1ccc(NC(=O)Cc2cccc(NC(=O)C3CCN(C(=O)c4ccccc4)CC3)c2)cc1)C1CC1`, the inhibition was -9.5% (inactive).
As for `O=[N+]([O-])c1cc(Br)c(O)c(/C=N/Nc2nc3ccccc3s2)c1`, the figure is 52.5% (active).
In the case of `CCOC(=O)C(C)n1cnc2c(nnn2-c2ccc(F)cc2)c1=O` (centres undefined), the inhibition was -7.4% (inactive).
The figure for `Cc1cc(Nc2cccc(F)c2)n2ncnc2n1` is -2.8% (inactive).
The figure for `COC(=O)c1cccc(N2C(=O)C3C4C=CC(CC4)C3C2=O)c1` (centres undefined) is -6.4% (inactive); for `Cc1cccc(CSc2nc3c(c(=O)n2C)SCC3)c1` it is 12.5% (inactive); for `CCNc1c(NS(=O)(=O)c2ccc(C3CCCCC3)cc2)c(=O)oc2ccccc12` it is 5.3% (inactive).
As for `CCCN1CCN(C(=O)Cn2ncc3ccccc32)CC1`, the figure is -2.9% (inactive).
For the molecule `CC(C)(O)C#Cc1ncc(C(F)(F)F)cc1Cl`, the inhibition is -1.4% (inactive).
As for `O=C(NCc1ccco1)c1ccc(CS(=O)(=O)Cc2ccc(F)cc2)o1`, the figure is -5.6% (inactive); as for `CC(C)c1ccc(C(=O)OC2CCOC2=O)cc1` (centres undefined), -2.3% (inactive).
The figure for `Cc1noc(C)c1C(=O)N1CCC1(C)C(=O)NS(=O)(=O)c1ccc(C#N)cc1` (centres undefined) is -9% (inactive); for `O=C(CN1CCC(NC(=O)Nc2ccccc2)CC1)Nc1cccc([N+](=O)[O-])c1` it is 1.8% (inactive); for `Cc1ccc(C)c(NC(=O)COC(=O)CSc2ccccc2)c1` it is -9.4% (inactive).
As for `CCOc1ccccc1N(CC(=O)NC1CCCCC1)C(=O)CCCC(=O)Nc1ccccn1`, the figure is -7.1% (inactive); as for `O=C(Oc1cccc(N2C(=O)C3C4c5ccccc5C(c5ccccc54)C3C2=O)c1)c1ccco1` (centres undefined), 64.1% (active).
Take `CC(C)CC(=O)c1c[nH]c(C(=O)NCc2ccccc2)c1`: the inhibition is -3.6% (inactive).
As for `Cc1ccc(C(=O)N/C(=C/C=C/c2ccccc2)C(=O)NCc2ccco2)cc1`, the figure is 10.2% (inactive); as for `Cc1cccc([C@@H]2[C@@H]3C(=O)N(Cc4ccccc4)C(=O)[C@@H]3[C@]3(C)C(=O)N(c4ccc(Br)cc4)C(=O)N23)c1`, 39.4% (inactive).
Turning to `O=S(=O)(c1ccc(F)cc1)n1ccc(-c2cnc(-c3ccccc3)s2)n1`, the inhibition was 67.2% (active).
As for `Fc1ccc(-c2csc(-c3ccc(C4SCCS4)cc3)n2)cc1F`, the figure is 33% (inactive).
As for `O=C(N=C1SC2CS(=O)(=O)CC2N1c1ccccc1)c1ccccc1` (centres undefined), the figure is 8.4% (inactive).
The figure for `CC(NS(=O)(=O)c1ccc(Cl)cc1)C(=O)Nc1ccc2c(c1)OCCO2` (centres undefined) is -2.1% (inactive).
Turning to `COc1ccc(SCc2noc(C(=O)NCC3CCCO3)c2C(=O)O)cc1` (centres undefined), the inhibition was -6.7% (inactive).
As for `CC1(C)OC(=O)N2CCc3ccccc3C21C` (centres undefined), the figure is -4.7% (inactive).
The figure for `Cn1ncc2c(NNC(=O)Cc3cccc4ccccc34)ncnc21` is -10.1% (inactive).
As for `CC1CCCCC1NC(=O)C1CCCN1S(=O)(=O)c1cccc2nsnc12` (centres undefined), the figure is -4.8% (inactive); as for `Cc1noc(C)c1S(=O)(=O)N(C)C[C@H]1OCCCC[C@@H](C)Oc2ccc(NC(=O)CCCN(C)C)cc2C(=O)N([C@H](C)CO)C[C@@H]1C`, -10.2% (inactive).
Consider `Cc1cccc(N2C(=O)C3C(c4ccccc4)OC4(C(=O)c5ccccc5C4=O)C3C2=O)c1` (centres undefined), for which the inhibition is -2.5% (inactive).
The figure for `CCN(CCO)C(=S)Nc1cc(C(=O)OC)ccc1C(=O)OC` is -10.4% (inactive); for `CC(C=Cc1ccccc1)=NNS(=O)(=O)c1ccc([N+](=O)[O-])cc1` it is 58.3% (active).
As for `CCN1C(=O)[C@H]2[C@@H](c3ccc(SC4CCCCC4)c(OC)c3)N[C@@](Cc3ccccc3)(C(=O)OC)[C@H]2C1=O`, the figure is 63.1% (active); as for `Cc1ccc(NC(=O)/C(=C\c2ccccc2)NC(=O)c2ccco2)cc1`, 0% (inactive); as for `O=C(N/N=C/c1cc([N+](=O)[O-])ccc1O)/C(=C\c1cccs1)NC(=O)c1ccccc1`, 56.5% (active).
Turning to `CC(C)(C)OC(=O)NCCCCCNC(=O)c1[nH]cnc1C(=O)Nc1nccs1`, the inhibition is -15.7% (inactive).
`COc1ccc([N+](=O)[O-])cc1NC(=O)CC1SC(=Nc2cccc(C)c2C)N(/N=C(\C)c2ccc(C)cc2)C1=O` (centres undefined): the inhibition was 75.8% (active).
Turning to `Cc1noc(C)c1NC(=O)Nc1cccc2c1O[C@H](CN(C)S(=O)(=O)c1c(C)noc1C)[C@@H](C)CN([C@H](C)CO)C2=O`, the inhibition was 3.4% (inactive).
As for `O=C1c2cccc(OCC(=O)N3N=C(c4cccs4)CC3c3ccc(F)cc3)c2CCN1Cc1ccccc1` (centres undefined), the figure is 30.6% (inactive); as for `COc1ccccc1-n1cnc2cc(NS(=O)(=O)c3ccccc3)ccc21`, 0.1% (inactive).

A word on the inhibition: it is the change of the read-out against control, counted positive when it falls.

(Values after PubChem BioAssay AID602261 (Sanford-Burnham Center for Chemical Genomics, 2012).)
